PubChem BioAssay
Unmarked numbers belong to inactive results. The source made the active and inactive calls.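 Rule for the calls: active = thallium flux through the channel raised or lowered by more than 3 SD from vehicle-only wells, actives on both sides; inactive = the rest.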

Tests used:
Assay in all cases: modulators of BK channel variants, profiling panel, selectivity assay, cell-based, U2OS BacMam, thallium flux, beta subunits (AID 1259406);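 note: initial slope of Thallos dye fluorescence rise after thallium is added; log ratio against the mean of 0.3% DMSO vehicle wells on the same plate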
F380Y = settings: at 30 µM
F380Y/beta1 = settings: at 30 µM
F380Y/beta2Delta = settings: at 30 µM
F380Y/beta4 = settings: at 30 µM
[1] = molecular target: Calcium-activated potassium channel subunit alpha-1 (Homo sapiens) + Leucine-rich repeat-containing protein 26 (Homo sapiens) (UniProt Q12791+Q2I0M4); settings: F380Y/Slo1WT/gamma1, at 30 µM
R275C = settings: at 30 µM
R275C/beta1 = settings: at 30 µM
R275C/beta2Delta = settings: at 30 µM
R275C/beta4 = settings: at 30 µM
R275C/Slo1WT/beta2 = settings: at 30 µM

Calcium-activated potassium channel subunit alpha-1 (Homo sapiens) + Leucine-rich repeat-containing protein 26 (Homo sapiens), sequence (Q2I0M4 whole entry, looked up, one chain of several): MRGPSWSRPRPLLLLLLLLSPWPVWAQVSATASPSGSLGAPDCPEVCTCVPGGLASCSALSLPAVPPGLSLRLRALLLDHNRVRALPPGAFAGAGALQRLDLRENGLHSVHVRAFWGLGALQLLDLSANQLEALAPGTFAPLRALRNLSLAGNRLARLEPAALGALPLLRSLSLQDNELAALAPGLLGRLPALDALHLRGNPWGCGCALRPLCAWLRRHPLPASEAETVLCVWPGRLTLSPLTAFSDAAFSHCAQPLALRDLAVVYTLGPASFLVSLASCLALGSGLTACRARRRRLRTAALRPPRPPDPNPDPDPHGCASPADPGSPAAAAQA

Structure (SMILES) | log fold change Tl+ flux (F380Y) | log fold change Tl+ flux (F380Y/beta1) | log fold change Tl+ flux (F380Y/beta2Delta) | log fold change Tl+ flux (F380Y/beta4) | log fold change Tl+ flux [1] | log fold change Tl+ flux (R275C) | log fold change Tl+ flux (R275C/beta1) | log fold change Tl+ flux (R275C/beta2Delta) | log fold change Tl+ flux (R275C/beta4) | log fold change Tl+ flux (R275C/Slo1WT/beta2)
CN1CCN(CC(=O)Nc2ccccc2Oc2ccccc2)CC1 | 0.0235 | 0.0196 | 0.0764 | 0.0239 | 0.0414 | -2.9e-05 | 0.00212 | 0.00784 | 0.00808 | 0.0378
O=S(=O)(c1ccc(N2CCOCC2)nc1)N1CCN(c2c(Cl)cncc2Cl)CC1 | 0.0448 | -0.00781 | 0.0236 | -0.00865 | -0.039 | 0.00433 | 0.0279 | 0.0194 | -0.0287 | 0.00545
Cc1ccc(S(=O)(=O)Oc2c(Cc3ccccc3)c(=O)n(C)c3ccccc23)cc1 | -0.047 | -0.00429 | -0.0297 | 0.0237 | -0.018 | -0.0579 | -0.0357 | -0.0097 | -0.0625 | 0.0422
Fc1ccc(CCc2ccc(F)cc2)cc1 | -9.9e-05 | -0.0289 | 0.0449 | 0.0131 | 0.0118 | 0.0179 | 0.0162 | 0.0454 | 0.0168 | -0.0303
CC1=NC2SC=C(c3ccccc3Cl)N2C(=O)C1 (stereo not given) | -0.0123 | 0.0244 | -0.0252 | 0.00331 | -0.0675 | -0.0205 | 0.0259 | -0.0444 | 0.037 | 0.0321
OC(Cc1ccccc1)(c1ccccc1)c1ccccc1N=Cc1ccc2c(c1)OCO2 (stereo not given) | 0.00821 | 0.0126 | -0.0347 | -0.0765 | -0.0874 | -0.0385 | -0.0387 | -0.0661 | -0.00775 | -0.0302
CSc1nc(C=Nc2cccc(Cl)c2)c(O)n1Cc1cccc(Cl)c1 | -0.00291 | 0.208 (active) | 0.0623 | -0.0889 | 0.0392 | -0.03 | 0.102 | 0.137 (active) | 0.11 (active) | -0.0459
FC(F)(F)COc1ccc(-c2nnc(SCc3ccccc3C(F)(F)F)o2)cn1 | 0.00456 | -0.0223 | -0.0257 | -0.0497 | -0.0179 | -0.0108 | 0.0313 | -0.0204 | 0.0273 | 0.0157
Cc1cc(C(=O)N2CCN(c3ncccc3C#N)CC2)no1 | -0.0195 | 0.00841 | -0.0191 | 0.032 | -0.00848 | 0.011 | 0.022 | 0.0483 | 0.00374 | 0.00615
Cc1nn(C)c2ncc(C(N)=O)c(Oc3ccc(Cl)cc3)c12 | -0.00628 | -0.0132 | 0.0115 | 0.049 | 0.0214 | -0.017 | 0.00427 | 0.0253 | -0.0279 | -0.0474
COc1ccccc1NC(=S)NNC(=O)CSc1ccccc1[N+](=O)[O-] | 0.0388 | 0.0156 | 0.0403 | 0.0916 | 0.0332 | -0.0193 | 0.0469 | 0.064 | 0.00382 | -0.0222
CC1(C)CC(=O)N(c2cc(Cl)cc(Cl)c2)C(=O)C1 | 0.0251 | 0.0345 | 0.0195 | -0.021 | -0.00455 | -0.0193 | 0.025 | 0.032 | -0.0103 | -0.0488
CCOC(=O)NN=C(C)C(C)=NNC(=O)OCC | -0.0316 | -0.0656 | -0.0255 | -0.0305 | -0.00664 | -0.0333 | -0.0653 | -0.00622 | -0.0094 | 0.0167
COC(=O)CC1(C(=O)OC)Oc2ccc(Br)cc2C(=O)N1c1cccc(Cl)c1Cl (stereo not given) | -0.195 (active) | 0.188 (active) | -0.0998 | -0.677 (active) | -0.246 (active) | -0.108 (active) | 0.102 | 0.0176 | -0.204 (active) | -0.0135
O=C(c1ccccc1)c1c(Cl)cc(C(F)(F)F)cc1Cl | -0.0258 | 0.0352 | 0.0614 | 0.0559 | 0.0324 | 0.00162 | 0.0087 | 0.0434 | 0.000317 | 0.0159
COc1ccc(C(C)=NO)cc1CN1CCCC1 | 0.00748 | 0.0291 | 0.0236 | 0.062 | 0.0507 | 0.0203 | 0.0511 | -0.0181 | -0.0237 | 0.0863
CCOC(=O)CSc1nnc(OCC)n1-c1ccccc1 | -0.0276 | -0.00436 | 0.0123 | -0.00338 | 0.0529 | -0.0234 | 0.0181 | -0.0101 | -0.0109 | 0.0084
CCOC(=O)c1c(N)n(-c2ccc(Cl)cc2)c2nc3ccccc3nc12 | -0.0102 | 0.0245 | -0.0247 | 0.0204 | 0.0261 | -0.0291 | -0.0146 | -0.0215 | 0.011 | 0.0184
O=c1[nH]cnc2scc(-c3cccs3)c12 | -0.0452 | -0.0118 | 0.0191 | 0.0165 | -0.0657 | -0.0434 | 0.00866 | -0.0381 | 0.0239 | -0.0542
CC(=O)N(C(C)=O)c1ccc2c3c(cccc13)CC2 | 0.051 | -0.00187 | -0.0119 | -0.0487 | -0.0226 | 0.0133 | 0.0421 | -0.00855 | 0.0484 | 0.0138
CCOC(=O)c1cc(NC(=O)CC(C)(C)CC(=O)O)ccc1N1CCCCC1 | 0.0551 | 0.0365 | 0.0312 | 0.0131 | -0.0575 | 0.0216 | 0.0587 | 0.0261 | 0.0168 | 0.00209
CSC(=S)NNC(=O)c1ccc(C(F)(F)F)cc1 | 0.0858 | 0.233 (active) | 0.0998 | 0.29 (active) | 0.1 | 0.134 (active) | 0.158 (active) | 0.0788 | 0.305 (active) | 0.232 (active)
N#CC(NCc1ccccc1Cl)=C(C#N)NCc1c(F)cccc1Cl | -0.0652 | -0.0209 | -0.0204 | -0.171 (active) | -0.129 (active) | -0.2 (active) | -0.262 (active) | -0.0733 | -0.185 (active) | 0.00197
Cc1cc(C)n2nc(Sc3ncccc3[N+](=O)[O-])nc2n1 | 0.0293 | -0.0122 | -0.0308 | 0.00857 | 0.0468 | 0.0175 | -0.025 | -0.00322 | 0.00925 | 0.0318
O=S(=O)(NCc1ccc2c(c1)CCO2)c1cccs1 | -0.0321 | -0.0222 | -0.0113 | -0.00792 | -0.0976 | -0.0104 | -0.072 | -0.0692 | -0.0665 | -0.0508
CS(=O)(=NS(=O)(=O)c1ccc(OC(F)(F)F)cc1)c1ccccc1 (stereo not given) | 0.0244 | -0.0162 | 0.018 | -0.00984 | 0.0614 | 0.00979 | -0.0151 | 0.00446 | 0.0404 | 0.0068
O=C(CNc1cc(C(F)(F)F)cc(C(F)(F)F)c1)c1ccc(Cl)cc1 | -0.0386 | 0.0507 | -0.00515 | -0.0229 | -0.0851 | 0.0058 | 0.0119 | 0.000503 | 0.0102 | 0.0351
O=C1c2cccc3c(Sc4ccccc4)ccc(c23)C(=O)N1CCc1ccccn1 | 0.00854 | -0.00319 | -0.0137 | 0.0446 | 0.0111 | -0.0274 | -0.0207 | 0.02 | -0.00592 | 0.0318
